Laboratory results: PubChem BioAssay (EPA / NIEHS)
Active and inactive are the calls of the source. How the source made its calls: active means hit-call score of the fitted dose curve at least 0.9, where 1 is the maximum; inactive means score below 0.9.

Tested on: not listed separately
Test: ATG_MRE_CIS: Attagene CIS-FACTORIAL HepG2 Assay for human Metal Responsive Element (MRE) (AID 2282954)
Conditions: HepG2 MRE cis-reporter transcription, Attagene multiplex; actives raise or lower the signal
Procedure, shortened: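 RT-PCR/capillary electrophoresis readout of reporter mRNA, 24 h post-dosing, in HepG2 cells transfected with multiplexed cis-regulated reporter constructs. Gain or loss of signal fitted bidirectionally against DMSO baseline.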
With O=C(O)Cc1ccccc1Nc1c(Cl)cccc1Cl the outcome was “inactive”.
In the case of Cc1ccccc1Cl, the outcome is reported as “inactive”.
With Cc1nc(C)nc(N2C[C@@H](C)N(c3ccnc([C@@H](C)O)n3)[C@@H](C)C2)n1 the outcome was “inactive”.
In the case of NS(=O)(=O)c1cc2c(cc1Cl)NCNS2(=O)=O, the outcome is reported as “inactive”.
In the case of NC(=O)Cn1c(=O)cc(CCN2CCN(c3nccc4sccc34)CC2)c2ccc(F)cc21, the outcome is reported as “inactive”.
In the case of Cc1cc(=O)[nH]c(=S)[nH]1, the outcome is reported as “inactive”.
With CCCCN(CCCC)CCCC the outcome was “inactive”.
With Cc1nc(-c2ccc3c(c2)CCN(CCC2CCC(NC(=O)/C=C/c4ccc(F)cc4)CC2)CC3)no1 (configuration not stated) the outcome was “inactive”.
In the case of COc1cc(/C=C/C(=O)CC(=O)/C=C/c2ccc(O)c(OC)c2)ccc1O, the AC50 is reported as 52.6 µM (active).
For O=c1[nH]cc(F)c(=O)[nH]1, the outcome was “inactive”.
For CN[C@H]1CC[C@@H](c2ccc(Cl)c(Cl)c2)c2ccc(S(N)(=O)=O)cc21, the outcome was “inactive”.
In the case of Nc1nc(N)c2nc(CNc3ccc(C(=O)N[C@@H](CCC(=O)O)C(=O)O)cc3)cnc2n1, the outcome is reported as “inactive”.

Tested on: not listed separately
Test: ATG_PBREM_CIS: Attagene CIS-FACTORIAL HepG2 Assay for human Phenobarbital-responsive Enhancer Module (PBREM) (AID 2282955)
Conditions: HepG2 PBREM cis-reporter, Attagene multiplexed transcription; actives raise or lower the signal
Procedure, shortened: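 After a 24 h incubation with test chemical, transfected HepG2 cells yield total RNA; reporter-specific RT-PCR products are fluorescently labelled, HpaI-digested and resolved by capillary electrophoresis against ROX size standards.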
For Cc1cc(NC(=O)C(=O)O)cc(C)c1Oc1ccc(O)c2c1CCC2, the outcome was “inactive”.
In the case of CCc1c(C(=O)NN2CCCCC2)nn(-c2ccc(Cl)cc2Cl)c1-c1ccc(Br)cc1, the outcome is reported as “inactive”.
For COc1cc(S(=O)(=O)O)c(C)cc1N=Nc1c(O)ccc2cc(S(=O)(=O)O)ccc12, the outcome was “inactive”.
In the case of CN1CCN(Cc2cc(-c3ccc4[nH]c(=O)oc4c3)co2)[C@@H](c2ccc(F)cc2)C1, the outcome is reported as “inactive”.
For FC(F)(F)C(F)(F)C(F)(F)C(F)(F)C(F)(F)C(F)(F)CCI, the outcome was “inactive”.
With CNC(=O)[C@H]1O[C@@H](n2cnc3c(NCc4cc(Cl)ccc4OCc4cc(C)no4)ncnc32)[C@H](O)[C@@H]1N the outcome was “inactive”.
In the case of CCCCc1ccc2c(n1)[C@@H](c1ccc(OC)cc1C[C@H](C)C(=O)O)[C@H](C(=O)O)[C@H]2c1ccc2c(c1)OCO2, the outcome is reported as “inactive”.
For O=C(O)CCCCC(=O)O, the outcome was “inactive”.
In the case of CCCCCCCCCCCC(=O)OC, the outcome is reported as “inactive”.
For Cc1ccc(Cl)cc1, the outcome was “inactive”.
In the case of COCCOCCOC, the outcome is reported as “inactive”.
For CC(=O)OCCOCCOCCOC(C)=O, the outcome was “inactive”.
For COc1cc(-c2nc(NC(=O)c3cc4cc(C)cc(C)c4n3CC(=O)O)sc2CCC2CCCCC2)c(OC)cc1Cl, the AC50 was 4.42 µM (active).
For O=C(O)Cc1ccccc1Nc1c(Cl)cccc1Cl, the outcome was “inactive”.
For Cc1ccccc1Cl, the outcome was “inactive”.
In the case of Cc1cc(=O)[nH]c(=S)[nH]1, the outcome is reported as “inactive”.
In the case of CCCCN(CCCC)CCCC, the outcome is reported as “inactive”.
For Cc1nc(-c2ccc3c(c2)CCN(CCC2CCC(NC(=O)/C=C/c4ccc(F)cc4)CC2)CC3)no1 (configuration not stated), the outcome was “inactive”.
With COc1cc(/C=C/C(=O)CC(=O)/C=C/c2ccc(O)c(OC)c2)ccc1O the outcome was “inactive”.
In the case of CN[C@H]1CC[C@@H](c2ccc(Cl)c(Cl)c2)c2ccc(S(N)(=O)=O)cc21, the outcome is reported as “inactive”.
With Nc1nc(N)c2nc(CNc3ccc(C(=O)N[C@@H](CCC(=O)O)C(=O)O)cc3)cnc2n1 the outcome was “inactive”.

Target: Paired box protein Pax-6 (Homo sapiens) (UniProt P26367)
Sequence (P26367 whole entry, looked up): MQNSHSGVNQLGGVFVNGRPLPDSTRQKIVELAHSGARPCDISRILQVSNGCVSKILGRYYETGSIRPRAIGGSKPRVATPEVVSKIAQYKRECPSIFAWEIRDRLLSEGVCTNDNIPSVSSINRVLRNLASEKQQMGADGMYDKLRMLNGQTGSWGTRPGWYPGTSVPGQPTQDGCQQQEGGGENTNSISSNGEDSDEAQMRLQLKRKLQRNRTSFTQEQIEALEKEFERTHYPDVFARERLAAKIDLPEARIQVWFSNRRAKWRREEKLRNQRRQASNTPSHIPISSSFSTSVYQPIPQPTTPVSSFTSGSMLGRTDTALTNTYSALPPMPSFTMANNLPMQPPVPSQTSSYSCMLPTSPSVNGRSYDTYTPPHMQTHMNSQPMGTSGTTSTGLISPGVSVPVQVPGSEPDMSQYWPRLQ
Test: ATG_Pax6_CIS: Attagene CIS-FACTORIAL HepG2 Assay for human Paired Box 6 (PAX6) (AID 2282956)
Conditions: HepG2 CIS-FACTORIAL PAX6 reporter transcription, RNA readout; actives raise or lower the signal
Procedure, shortened: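 Readout: reporter transcript fluorescence after RT-PCR and capillary electrophoresis. Cells: HepG2, transiently transfected with cis-regulated MRTUs. Exposure 24 h. Gain or loss of signal fitted bidirectionally relative to DMSO.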
With Cc1c(C(=O)O)c(O)cc2c1C(=O)c1c(O)c([C@@H]3O[C@H](CO)[C@@H](O)[C@H](O)[C@H]3O)c(O)c(O)c1C2=O the outcome was “inactive”.
For Cc1cc(NC(=O)C(=O)O)cc(C)c1Oc1ccc(O)c2c1CCC2, the outcome was “inactive”.
With CCCCCCCCCCO the outcome was “inactive”.
For CCc1c(C(=O)NN2CCCCC2)nn(-c2ccc(Cl)cc2Cl)c1-c1ccc(Br)cc1, the AC50 was 1.75 µM (active).
With COc1cc(S(=O)(=O)O)c(C)cc1N=Nc1c(O)ccc2cc(S(=O)(=O)O)ccc12 the outcome was “inactive”.
In the case of CCOC(=O)C(C)(C)Oc1ccc(Cl)cc1, the outcome is reported as “inactive”.
In the case of CN1CCN(Cc2cc(-c3ccc4[nH]c(=O)oc4c3)co2)[C@@H](c2ccc(F)cc2)C1, the AC50 is reported as 47.4 µM (active).
In the case of FC(F)(F)C(F)(F)C(F)(F)C(F)(F)C(F)(F)C(F)(F)CCI, the outcome is reported as “inactive”.
For CNC(=O)[C@H]1O[C@@H](n2cnc3c(NCc4cc(Cl)ccc4OCc4cc(C)no4)ncnc32)[C@H](O)[C@@H]1N, the outcome was “inactive”.
With CCCCc1ccc2c(n1)[C@@H](c1ccc(OC)cc1C[C@H](C)C(=O)O)[C@H](C(=O)O)[C@H]2c1ccc2c(c1)OCO2 the outcome was “inactive”.
In the case of O=C(O)CCCCC(=O)O, the outcome is reported as “inactive”.
For CCCCCCCCCCCC(=O)OC, the outcome was “inactive”.
For Cc1ccc(Cl)cc1, the outcome was “inactive”.
With CC(CO)OC(C)CO (configuration not stated) (tested in a mixture with another compound) the outcome was “inactive”.
In the case of COCCOCCOC, the outcome is reported as “inactive”.
In the case of CC(=O)OCCOCCOCCOC(C)=O, the outcome is reported as “inactive”.
For COc1cc(-c2nc(NC(=O)c3cc4cc(C)cc(C)c4n3CC(=O)O)sc2CCC2CCCCC2)c(OC)cc1Cl, the AC50 was 14.2 µM (active).
For O=C(O)Cc1ccccc1Nc1c(Cl)cccc1Cl, the outcome was “inactive”.
With Cc1ccccc1Cl the outcome was “inactive”.
In the case of Cc1nc(C)nc(N2C[C@@H](C)N(c3ccnc([C@@H](C)O)n3)[C@@H](C)C2)n1, the outcome is reported as “inactive”.
For NS(=O)(=O)c1cc2c(cc1Cl)NCNS2(=O)=O, the outcome was “inactive”.
With NC(=O)Cn1c(=O)cc(CCN2CCN(c3nccc4sccc34)CC2)c2ccc(F)cc21 the outcome was “inactive”.
For Cc1cc(=O)[nH]c(=S)[nH]1, the outcome was “inactive”.
For CCCCN(CCCC)CCCC, the outcome was “inactive”.
In the case of Cc1nc(-c2ccc3c(c2)CCN(CCC2CCC(NC(=O)/C=C/c4ccc(F)cc4)CC2)CC3)no1 (configuration not stated), the outcome is reported as “inactive”.
For COc1cc(/C=C/C(=O)CC(=O)/C=C/c2ccc(O)c(OC)c2)ccc1O, the AC50 was 46.6 µM (active).
With O=c1[nH]cc(F)c(=O)[nH]1 the outcome was “inactive”.
With CN[C@H]1CC[C@@H](c2ccc(Cl)c(Cl)c2)c2ccc(S(N)(=O)=O)cc21 the outcome was “inactive”.
With Nc1nc(N)c2nc(CNc3ccc(C(=O)N[C@@H](CCC(=O)O)C(=O)O)cc3)cnc2n1 the outcome was “inactive”.
